Nine compounds from PubChem BioAssay (NCATS) can be followed below.

Values without a mark were called inactive. Results filed as inconclusive are left out. Calls of active or inactive are those of the source. Unless noted, calls come from the whole dose curve; as a rule, active = well fitted curve in either direction with a large enough effect (not every such curve was filed as active); inconclusive = small, poorly fitted or top-dose-only effect, or another doubt; inactive = flat fitted curve, though single readings scatter. Bounds are passed on as bounds.

Experiment [1] concerns the target Lysosomal acid glucosylceramidase (Homo sapiens) (UniProt P04062). The experiment is described as follows: Glucocerebrosidase-p2 (AID 348; in the data active = potency below about 10 µM; note: potency is the fitted concentration of half-maximal effect). As to conditions: purified GBA, blue fluorogenic substrate, 40 min. An outline of the steps:
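Compounds titrated from 0.6 nM upwards against 0.2 nM enzyme in pH 5.9 citric acid/KH2PO4, taurocholate, tween-20; blue fluorogenic substrate 80 uM, 40 min room temperature, stopped and read Ex 365/Em 440 for AC50.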

The target in experiment [2] is Cytochrome P450 1A2 (Homo sapiens) (UniProt P05177). The experiment is described as follows: p450-cyp1a2 (AID 410; calls by dose curve; note: potency is the fitted concentration of half-maximal effect). As to conditions: recombinant CYP1A2, luciferin-ME demethylation, luminescence; series mostly up to 11.4 µM. An outline of the steps:
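20nM CYP1A2 with 100uM Luciferin-ME (at Km) in 100mM KPO4; compound preincubated 10 min, NADPH regeneration added, 60 min at room temperature. Luciferin quantified by luminescence after detection reagent; normalized to 57 uM furafylline.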

The nature of experiment [3]: Stat Signaling Pathway (AID 446).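 Note: ME-180 cervical cancer cells given 40 pM IL-6 alongside compound; SIE-controlled beta-lactamase reporter measured as 460/530 nm FRET emission ratio; % is set by controls: 0 for no effect and ±100 for the full control effect.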 As to conditions: ME-180 SIE beta-lactamase reporter, IL-6 stimulated, 5 h; at 7.69 µM (top of the series) unless noted. The method in brief:
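Reporter line: ME-180 cervical carcinoma, SIE-beta-lactamase. Treatment: compound with 40 pM IL-6, 5 hrs, 37 C, in low-serum OPTI-MEM with 10 mM HEPES pH 7.3. Detection: 460/530 nm fluorescence.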

Experiment [4] has as its target Glucocorticoid receptor (Homo sapiens) (UniProt P04150). In words: GR-GFP Redistribution (AID 450;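 active = compounds whose dose series gives a full or clear partial fitted curve of increased nuclear translocation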; note: potency is the fitted concentration of half-maximal effect). Conditions: U2OS GR-GFP nuclear translocation, laser cytometry, 2 h.
Experiment [5] shares this target. The experiment is described as follows: GR-EFC Redistribution (AID 451; calls by dose curve; note: potency is the fitted concentration of half-maximal effect). As to conditions: CHO-K1 GR-EFC translocation, beta-gal luminescence, 2 h. The method in brief:
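CHO-K1 cells stably expressing nuclear-localized β-gal enzyme acceptor and GR fused C-terminally to the enzyme donor fragment; ligand-driven nuclear translocation restores β-gal by complementation. Compounds titrated up to 46 uM final, 2 h at 37 °C; luminescence read.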

The target in experiment [6] is Mitogen-activated protein kinase 10 (Mus musculus) (UniProt Q61831). In words: JNK3 AlphaScreen Assay (AID 530).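 Note: kinase came from lysate of stimulated human HepG2 cells; signal reports phosphorylation of biotinylated GST-cJun 1-79 at Ser73 with 10 µM ATP; % is set by controls: 0 for no effect and ±100 for the full control effect.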 Conditions: JNK3 lysate, c-Jun phosphorylation; series mostly up to 11.4 µM. An outline of the steps: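 Inhibitors reduce antibody binding to phosphorylated biotin-cJun, lowering AlphaScreen luminescence. Lysates from HepG2 cells pre-activated by IL-1beta plus TNF-alpha supplied JNK3; compounds were titrated.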

For experiment [7], the target named is 3',5'-cyclic-AMP phosphodiesterase 4B (Homo sapiens) (UniProt Q07343). The experiment is described as follows: qHTS Assay for Inhibitors of PDE-IV (AID 607; active = well fitted activation curve with a large enough effect in the main read-out, with a control signal flat, not every such curve was filed as active; note: % of control where 0% means no effect). Conditions: HEK293 ACTOne CNG channel cells, membrane potential fluorescence; series mostly up to 22.9 µM. The method in brief: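 Cell-based read-out of cAMP via a modified cyclic nucleotide-gated channel and membrane potential dye (535/590 nm) in HEK293 cells expressing PDE4 endogenously. Compounds tested up to 22.9 uM final; 100 uM RO 20-1724 reference.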
On the technique in general: Quantitative high-throughput screening tests each substance at several concentrations.

A short description of experiment [8]: NFAT Signaling Pathway (AID 444).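 Note: carbachol stimulus at about its EC50 of 1 µM final; % is set by controls: 0 for no effect and ±100 for the full control effect.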 Conditions: Jurkat NFAT-bla M1, carbachol, beta-lactamase ratio, 5 h; at 7.69 µM (top of the series) unless noted. The method in brief: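 Jurkat cells carrying an NFAT-driven β-lactamase reporter and co-transfected muscarinic M1 receptor were treated with compound plus carbachol (1 uM final, an EC50 level) for 5 h at 37 °C. CCF4 loading followed for 1 h at RT; 460/530 nm ratio gave %activity.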

The target in experiment [9] is Cytochrome P450 2D6 (Homo sapiens) (UniProt P10635). The experiment is described as follows: qHTS Assay for Inhibitors and Substrates of Cytochrome P450 2D6 (AID 891; active = well fitted curve in the direction sought with a large enough effect; an effect the other way counts as inactive or inconclusive; note: potency is the fitted concentration of half-maximal effect; nearly all actives have a fitted effect of over 60% in size). Conditions: recombinant CYP2D6, luciferin-ME EGE luminescence; series mostly up to 11.4 µM. The method in brief: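 Human CYP2D6 (5 nM) with 30 uM Luciferin-ME EGE (at Km) in 100 mM KPO4, compound preincubated 10 min, then NADPH regeneration system for 60 min at room temperature. Luciferin read by luminescence; normalized to 1.43 uM quinidine.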

The nature of experiment [10]: qHTS profiling for inhibitors of Plasmodium falciparum proliferation (AID 504749; active = well fitted curve in the direction sought with a large enough effect; an effect the other way counts as inactive or inconclusive;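 note: 0% = DMSO vehicle and full inhibition = artemisinin control; nearly all actives have a fitted effect of over 60% in size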). As to conditions: P. falciparum in erythrocytes, SYBR Green DNA, 72 h, at 28.7 µM (top of the series). An outline of the steps: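 Parasite proliferation within erythrocytes, 72 h exposure. Endpoint: SYBR Green I fluorescence after overnight lysis at room temperature. Controls: 0.29 uM artemisinin, DMSO.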

Experiment [11] has as its target Cytochrome P450 3A4 (Homo sapiens) (UniProt P08684). In words: qHTS Assay for Activators of Cytochrome P450 3A4 (AID 885; active = well fitted curve in the direction sought with a large enough effect; an effect the other way counts as inactive or inconclusive; note: nearly all actives have a fitted effect of over 65% in size). Conditions: recombinant CYP3A4, Luciferin-PPXE luminescence, 60 min; series mostly up to 11.4 µM. An outline of the steps:
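Signal was normalized against complete inhibition by 57 uM ketoconazole. The reaction used 20nM CYP3A4 with 25uM Luciferin-PPXE, 10-min compound preincubation and a 60-min NADPH-supported step at RT.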

Experiment [12] can be described thus: qHTS Assay for Identification of Small Molecule Agonists for Hypoxia Response Element Signaling Pathway (AID 914; active = well fitted activation curve with a large enough effect in the signal ratio, with a control signal flat, not every such curve was filed as active; the % refers to the signal ratio; note: potency is the fitted concentration of half-maximal effect; for activation: % of control where 0% means no effect). Conditions: ME-180 (cervical carcinoma) HRE-bla reporter, beta-lactamase ratio, CoCl2, 17 h; activation: stronger effect = higher value. The method in brief: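 A beta-lactamase reporter under hypoxia response element control in ME-180 cells served as the system. Compound titrations plus EC50 CoCl2 ran 17 h at 37 degrees Celsius; AC50 values were fitted from %Activity.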

For experiment [13], the target named is Cytochrome P450 2C9 (Homo sapiens) (UniProt P11712). The experiment is described as follows: qHTS Assay for Inhibitors and Substrates of Cytochrome P450 2C9 (AID 883; active = well fitted curve in the direction sought with a large enough effect; an effect the other way counts as inactive or inconclusive; note: potency is the fitted concentration of half-maximal effect; nearly all actives have a fitted effect of over 60% in size). As to conditions: recombinant CYP2C9, luciferin-H luminescence, 60 min; series mostly up to 11.4 µM. The method in brief: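 CYP2C9 deoxyluciferin hydroxylation, 37C, 60 min with NADPH regeneration; 10nM enzyme, 100uM Luciferin-H (KM). Glo detection reagent stopped reaction; luminescence normalized to sulphaphenazole (57uM) full inhibition.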

Experiment [14] deals with Cytochrome P450 3A4 (Homo sapiens) (UniProt P08684). The experiment is described as follows: qHTS Assay for Inhibitors and Substrates of Cytochrome P450 3A4 (AID 884; active = well fitted curve in the direction sought with a large enough effect; an effect the other way counts as inactive or inconclusive; note: potency is the fitted concentration of half-maximal effect; nearly all actives have a fitted effect of over 50% in size). As to conditions: recombinant CYP3A4, Luciferin-PPXE luminescence; series mostly up to 57.1 µM. The method in brief: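 20 nM human CYP3A4 with 25 uM Luciferin-PPXE (at KM) in 200 mM KPO4, preincubated 10 min with compound; NADPH regeneration started a 60 min RT reaction. Luciferin detected by luminescence, normalized to 57 uM ketoconazole as full inhibition.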
Chain of Cytochrome P450 3A4 (Homo sapiens) (P08684 whole entry, looked up): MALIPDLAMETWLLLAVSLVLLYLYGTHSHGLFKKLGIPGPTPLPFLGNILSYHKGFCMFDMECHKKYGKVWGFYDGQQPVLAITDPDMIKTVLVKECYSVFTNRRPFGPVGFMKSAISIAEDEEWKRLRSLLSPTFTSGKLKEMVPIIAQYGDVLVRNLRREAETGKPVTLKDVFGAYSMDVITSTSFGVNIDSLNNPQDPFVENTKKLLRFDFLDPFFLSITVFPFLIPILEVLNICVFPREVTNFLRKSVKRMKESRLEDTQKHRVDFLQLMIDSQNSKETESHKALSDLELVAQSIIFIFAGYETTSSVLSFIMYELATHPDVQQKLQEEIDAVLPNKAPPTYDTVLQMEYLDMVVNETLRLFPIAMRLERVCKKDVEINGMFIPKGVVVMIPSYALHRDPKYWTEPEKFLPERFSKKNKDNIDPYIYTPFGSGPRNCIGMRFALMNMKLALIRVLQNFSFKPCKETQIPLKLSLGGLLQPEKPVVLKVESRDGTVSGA

Chain of Lysosomal acid glucosylceramidase (Homo sapiens) (P04062 whole entry, looked up): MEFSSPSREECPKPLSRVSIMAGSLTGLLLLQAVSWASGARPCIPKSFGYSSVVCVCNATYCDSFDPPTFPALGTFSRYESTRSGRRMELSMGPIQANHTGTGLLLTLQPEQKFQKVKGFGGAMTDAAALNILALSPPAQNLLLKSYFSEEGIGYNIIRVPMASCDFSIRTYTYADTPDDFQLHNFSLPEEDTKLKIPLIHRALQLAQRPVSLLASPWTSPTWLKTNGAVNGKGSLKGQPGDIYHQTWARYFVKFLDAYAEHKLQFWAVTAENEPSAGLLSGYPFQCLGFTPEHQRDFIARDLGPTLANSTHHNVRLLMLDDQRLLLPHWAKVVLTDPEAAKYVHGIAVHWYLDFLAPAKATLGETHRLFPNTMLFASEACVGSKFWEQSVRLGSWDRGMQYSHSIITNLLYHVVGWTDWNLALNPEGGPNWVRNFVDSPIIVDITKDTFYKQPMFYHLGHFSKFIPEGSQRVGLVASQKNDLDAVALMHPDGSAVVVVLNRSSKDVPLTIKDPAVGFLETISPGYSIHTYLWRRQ
Chain of Cytochrome P450 1A2 (Homo sapiens) (P05177 whole entry, looked up): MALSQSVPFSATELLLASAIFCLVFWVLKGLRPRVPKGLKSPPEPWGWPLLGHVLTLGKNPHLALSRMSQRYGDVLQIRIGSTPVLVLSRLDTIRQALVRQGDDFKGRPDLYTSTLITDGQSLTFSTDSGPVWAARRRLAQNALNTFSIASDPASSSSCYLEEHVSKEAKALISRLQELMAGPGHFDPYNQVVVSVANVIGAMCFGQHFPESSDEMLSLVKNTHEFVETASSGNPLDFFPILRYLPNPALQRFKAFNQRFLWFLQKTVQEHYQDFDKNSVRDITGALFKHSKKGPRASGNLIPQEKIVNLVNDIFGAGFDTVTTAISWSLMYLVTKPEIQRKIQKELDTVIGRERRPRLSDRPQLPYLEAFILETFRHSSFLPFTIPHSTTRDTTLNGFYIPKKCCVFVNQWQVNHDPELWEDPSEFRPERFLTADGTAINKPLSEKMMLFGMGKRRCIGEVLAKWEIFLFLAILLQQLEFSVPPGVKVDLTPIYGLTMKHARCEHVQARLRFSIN
Chain of 3',5'-cyclic-AMP phosphodiesterase 4B (Homo sapiens) (Q07343 whole entry, looked up): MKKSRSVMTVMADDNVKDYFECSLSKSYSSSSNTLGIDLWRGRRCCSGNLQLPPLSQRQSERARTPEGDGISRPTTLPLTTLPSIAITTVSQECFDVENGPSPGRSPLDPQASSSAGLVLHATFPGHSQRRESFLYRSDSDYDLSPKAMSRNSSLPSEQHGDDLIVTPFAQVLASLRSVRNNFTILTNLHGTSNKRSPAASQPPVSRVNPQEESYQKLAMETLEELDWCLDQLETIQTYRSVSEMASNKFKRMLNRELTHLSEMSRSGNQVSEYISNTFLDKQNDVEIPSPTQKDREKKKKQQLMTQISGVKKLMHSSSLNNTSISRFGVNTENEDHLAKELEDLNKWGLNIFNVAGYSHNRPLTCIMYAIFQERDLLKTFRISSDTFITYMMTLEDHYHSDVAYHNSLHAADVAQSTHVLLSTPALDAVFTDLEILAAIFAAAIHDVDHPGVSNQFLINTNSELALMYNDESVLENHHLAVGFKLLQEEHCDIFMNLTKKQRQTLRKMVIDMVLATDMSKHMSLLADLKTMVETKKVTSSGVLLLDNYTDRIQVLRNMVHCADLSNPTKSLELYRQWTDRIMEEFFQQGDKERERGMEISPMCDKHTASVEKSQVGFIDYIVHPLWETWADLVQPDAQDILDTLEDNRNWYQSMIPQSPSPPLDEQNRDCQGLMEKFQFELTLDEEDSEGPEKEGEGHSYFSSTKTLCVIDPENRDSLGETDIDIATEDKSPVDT
Chain of Glucocorticoid receptor (Homo sapiens) (P04150 whole entry, looked up): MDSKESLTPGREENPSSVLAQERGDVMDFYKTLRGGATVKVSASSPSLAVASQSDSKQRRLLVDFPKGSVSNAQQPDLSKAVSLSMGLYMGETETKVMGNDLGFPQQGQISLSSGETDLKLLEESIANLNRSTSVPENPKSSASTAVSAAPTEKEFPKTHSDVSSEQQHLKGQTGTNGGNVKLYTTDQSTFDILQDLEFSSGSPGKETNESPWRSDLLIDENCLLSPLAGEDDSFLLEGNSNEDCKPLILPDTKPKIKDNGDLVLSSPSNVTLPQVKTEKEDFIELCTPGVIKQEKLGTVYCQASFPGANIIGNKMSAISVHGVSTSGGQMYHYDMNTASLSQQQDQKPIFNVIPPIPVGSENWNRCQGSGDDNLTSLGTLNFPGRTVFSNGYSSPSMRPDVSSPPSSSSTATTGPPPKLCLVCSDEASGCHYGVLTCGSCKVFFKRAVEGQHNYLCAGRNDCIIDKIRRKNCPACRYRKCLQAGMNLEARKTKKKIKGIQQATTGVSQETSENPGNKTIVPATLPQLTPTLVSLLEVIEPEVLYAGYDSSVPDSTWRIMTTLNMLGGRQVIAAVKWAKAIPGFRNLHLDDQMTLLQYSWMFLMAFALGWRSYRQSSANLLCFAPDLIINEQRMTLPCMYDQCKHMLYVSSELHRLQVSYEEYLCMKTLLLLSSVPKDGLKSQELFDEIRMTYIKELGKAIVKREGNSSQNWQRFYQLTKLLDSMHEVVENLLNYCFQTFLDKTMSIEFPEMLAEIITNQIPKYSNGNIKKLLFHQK
Chain of Cytochrome P450 2D6 (Homo sapiens) (P10635 whole entry, looked up): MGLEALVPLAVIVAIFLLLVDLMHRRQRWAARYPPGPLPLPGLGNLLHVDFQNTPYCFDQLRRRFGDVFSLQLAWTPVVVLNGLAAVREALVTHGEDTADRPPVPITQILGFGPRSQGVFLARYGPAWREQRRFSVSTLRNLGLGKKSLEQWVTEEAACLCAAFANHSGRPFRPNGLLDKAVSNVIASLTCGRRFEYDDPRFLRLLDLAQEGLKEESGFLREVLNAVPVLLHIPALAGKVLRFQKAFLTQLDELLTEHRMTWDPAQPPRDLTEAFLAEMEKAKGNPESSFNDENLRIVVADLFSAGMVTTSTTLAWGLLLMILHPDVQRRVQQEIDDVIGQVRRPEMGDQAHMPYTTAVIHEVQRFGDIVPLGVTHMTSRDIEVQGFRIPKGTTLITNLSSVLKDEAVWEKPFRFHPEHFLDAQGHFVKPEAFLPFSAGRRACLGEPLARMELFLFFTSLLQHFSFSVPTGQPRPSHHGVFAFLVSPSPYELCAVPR
Chain of Cytochrome P450 2C9 (Homo sapiens) (P11712 whole entry, looked up): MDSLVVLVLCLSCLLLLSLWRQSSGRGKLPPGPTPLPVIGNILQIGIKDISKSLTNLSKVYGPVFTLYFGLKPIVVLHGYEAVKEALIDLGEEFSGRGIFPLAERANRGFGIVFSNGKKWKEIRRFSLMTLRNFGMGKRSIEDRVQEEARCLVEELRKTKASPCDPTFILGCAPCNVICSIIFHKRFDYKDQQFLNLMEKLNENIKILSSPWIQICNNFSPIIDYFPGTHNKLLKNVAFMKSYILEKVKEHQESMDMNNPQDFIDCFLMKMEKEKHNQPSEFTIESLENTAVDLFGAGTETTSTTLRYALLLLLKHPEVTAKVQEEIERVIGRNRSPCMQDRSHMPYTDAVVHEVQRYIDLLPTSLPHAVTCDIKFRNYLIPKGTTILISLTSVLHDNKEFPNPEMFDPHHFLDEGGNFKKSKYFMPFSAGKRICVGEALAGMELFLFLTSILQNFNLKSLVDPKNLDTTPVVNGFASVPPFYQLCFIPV

Consider `CC(=O)Nc1ccc(Cc2ccc3[nH]c(=O)cc(C)c3c2)cc1`, for which the Potency is above 11.4 µM in experiment [1], above 46 µM in experiment [4] and above 9.22 µM in [5]. Besides, the Potency entry in [2], in experiment [6] and in experiment [7] was “inactive” in each case. In addition, the activity, negative = inhibition in [3] is -9.78%.

On to `Oc1ccc(CNCc2ccccc2)c2cccnc12`, for which the Potency was above 11.4 µM in experiment [1], above 46 µM in experiment [4], above 9.22 µM in [5] and 1.58 µM (active) in experiment [9]. Further, the activity change, negative = inhibition in experiment [8] was -26.9%. In [3], the activity, negative = inhibition was 10.2%. Further, the Potency result in experiment [6] and in experiment [7] was “inactive” throughout.

With `CCc1ccc2c(c1)N(C[C@H](C)CN(C)C)c1ccccc1S2`, the Potency in [1] was above 11.4 µM; in experiment [4], above 46 µM; in experiment [5], above 9.22 µM. Moreover, the activity, negative = inhibition in [3] was 3.53%; in experiment [10] (parasite line A) it was -23.4%; in experiment [10] (parasite line B), -17.5%. In addition, the Potency result in experiment [6] and in experiment [7] was “inactive” throughout.

Turning to `N#CCCn1c(=O)c(-c2cccs2)nc2cnc(Oc3cccc(Cl)c3)nc21`, the Potency was above 11.4 µM in experiment [1]; 3.16 µM (active) in experiment [2]; above 9.22 µM in experiment [4]; above 46 µM in [5]; 1.58 µM (active) in [12]. In addition, the Potency result in [6] and in [11] was “inactive” each time.

As to `O=C(O)c1[nH]c(=O)[nH]c(=O)c1CN1CCCCC1`, the Potency is above 11.4 µM in experiment [1], above 46 µM in [4] and above 9.22 µM in experiment [5]. The activity change, negative = inhibition in experiment [8] was 9.91%. The activity, negative = inhibition in experiment [3] is -5.07%. Further, the Potency result in experiment [6] and in experiment [7] was “inactive” throughout.

Regarding `COCCn1c(=O)c(-c2cccc(C#N)c2)nc2cnc(N3CCNCC3)nc21`, the Potency in experiment [1] is above 11.4 µM; in [2] it was 10 µM (active); in experiment [4], above 9.22 µM; in [5], above 46 µM; in experiment [13] it was 3.98 µM (active); in experiment [12] it was 3.16 µM (active). Also, the Potency entry in [6] and in [7] was “inactive” each time.

`Nc1ccc(N=Nc2ccc(-c3ccc(O)cc3)cc2)c2ccc(S(=O)(=O)O)cc12`: the results for the Potency in [1], in [4] and in [5] were above 11.4 µM, above 46 µM and above 9.22 µM, respectively. Also, in experiment [2], the activity change, negative = inhibition was -17.8% [at 2.29 µM]. The Potency result in experiment [7] was “inactive”.

Take `COc1cccc(Nc2ncc3nc(-c4ccccc4)c(=O)n(C4CC4)c3n2)c1`: the Potency in experiment [1] is above 11.4 µM; in experiment [4] it was above 9.22 µM; in experiment [5] it was above 46 µM. For the same compound, the activity change, negative = inhibition in experiment [8] was -5.16%. The activity, negative = inhibition in [3] is 28.4%. Also, the Potency result in experiment [6] and in experiment [7] was “inactive” throughout.

On to `CCNc1ncc2nc(CCc3ccccc3)c(=O)n(-c3ccc(OC)cc3)c2n1`, for which the Potency is above 11.4 µM in experiment [1]; above 9.22 µM in [4]; above 46 µM in experiment [5]; 6.31 µM (active) in [14]; 0.251 µM (active) in experiment [9]. Moreover, the activity change, negative = inhibition in experiment [8] is -12.3%. Moreover, in experiment [3], the activity, negative = inhibition was -3.89%. Moreover, the Potency entry in experiment [6] was “inactive”. In addition, in experiment [12], the activation was -1.93%.
